# Reference: the supplement of paper PMC8728848
# The sample as a whole holds a higher share of the strongest signals than the screen did.
# B1: MpL2 (Macrolepiota procera) (protein)
# chain: MSTQVSSGQTYKITNVKAGTVIRLSGEDNKSIIGYPYHSGKNQQWTFNWTGKAWTLRSASSGSYLGIEGTPADGTRLVAVNDPFEWHIWRDEANENAFRIFVPFTNYNLDLSGYGDTTPGTPVQLWWTWEGLHQTWTIDRP
# Tests used:
# Test in all cases: glycan array binding signal (z-score within array); higher = stronger binding
# Conditions in all cases: glycan notation: IUPAC condensed, linker removed; mutation: D22R
# [1] = molecular target: Fuc(a1-2)Gal(b1-3)GlcNAc(b1-3)GalNAc
# Outline: (§1)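 Glycan array binding is given as a within-array Z-score, which can be read as non-binding when negative. The arrays, 3228 of them, came from the Consortium for Functional Glycomics database and were retained only where the protein sequence was available. Z-scores were averaged across arrays of the same protein sequence at different concentrations or buffers and across linkers.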
# [2] = molecular target: Fuc(a1-2)Gal(b1-3)[Fuc(a1-4)]GlcNAc(b1-2)Man(a1-3)[Fuc(a1-2)Gal(b1-3)[Fuc(a1-4)]GlcNAc(b1-2)Man(a1-6)]Man(b1-4)GlcNAc(b1-4)[Fuc(a1-6)]GlcNAc(b1-4)[Fuc(a1-6)]GlcNAc
# Outline: as §1
# [3] = molecular target: Fuc(a1-2)Gal(b1-4)GlcNAc
# Outline: as §1
# [4] = molecular target: Fuc(a1-2)Gal(b1-4)GlcNAc(b1-2)Man
# Outline: as §1
# [5] = molecular target: Fuc(a1-2)[Gal(a1-3)]Gal(b1-4)GlcNAc(b1-3)GalNAc
# Outline: as §1
# [6] = molecular target: Fuc(a1-2)[GalNAc(a1-3)]Gal(b1-3)GalNAc(b1-3)Gal(a1-4)Gal(b1-4)Glc
# Outline: as §1
# [7] = molecular target: Fuc(a1-2)[GalNAc(a1-3)]Gal(b1-4)Glc
# Outline: as §1
# [8] = molecular target: Fuc(a1-2)[GalNAc(a1-3)]Gal(b1-4)GlcNAc(b1-3)Gal(b1-4)GlcNAc
# Outline: as §1
# [9] = molecular target: Fuc(a1-3)[Gal(b1-4)]GlcNAc6S
# Outline: as §1
# [10] = molecular target: Gal(a1-2)Gal
# Outline: as §1
# [11] = molecular target: Gal(b1-3)Gal
# Outline: as §1
# [12] = molecular target: Gal(b1-3)GalNAc(b1-3)Gal
# Outline: as §1
# [13] = molecular target: Gal(b1-3)GlcNAc(b1-3)Gal(b1-4)GlcNAc(b1-2)[Gal(b1-3)GlcNAc(b1-3)Gal(b1-4)GlcNAc(b1-6)]Man(a1-6)[Gal(b1-3)GlcNAc(b1-3)Gal(b1-4)GlcNAc(b1-2)Man(a1-3)]Man(b1-4)GlcNAc(b1-4)[Fuc(a1-6)]GlcNAc
# Outline: as §1
# [14] = molecular target: Gal(b1-3)GlcNAc(b1-3)Gal(b1-4)GlcNAc(b1-3)Gal(b1-4)GlcNAc(b1-2)[Gal(b1-3)GlcNAc(b1-3)Gal(b1-4)GlcNAc(b1-3)Gal(b1-4)GlcNAc(b1-6)]Man(a1-6)[Gal(b1-3)GlcNAc(b1-3)Gal(b1-4)GlcNAc(b1-3)Gal(b1-4)GlcNAc(b1-2)Man(a1-3)]Man(b1-4)GlcNAc(b1-4)[Fuc(a1-6)]GlcNAc
# Outline: as §1
# [15] = molecular target: Gal(b1-4)GlcNAc(a1-6)Gal(b1-4)GlcNAc
# Outline: as §1
# [16] = molecular target: Gal(b1-4)GlcNAc(b1-2)Man(a1-3)[GlcNAc(b1-2)Man(a1-6)]Man(b1-4)GlcNAc(b1-4)GlcNAc
# Outline: as §1
# [17] = molecular target: Gal(b1-4)GlcNAc(b1-2)Man(a1-6)[GlcNAc(b1-2)Man(a1-3)]Man(b1-4)GlcNAc(b1-4)GlcNAc
# Outline: as §1
# [18] = molecular target: Gal(b1-4)GlcNAc(b1-3)Gal(b1-3)GalNAc
# Outline: as §1
# [19] = molecular target: Gal(b1-4)GlcNAc(b1-3)Gal(b1-4)GlcNAc(b1-2)Man(a1-3)[Gal(b1-4)GlcNAc(b1-3)Gal(b1-4)GlcNAc(b1-2)Man(a1-6)]Man(b1-4)GlcNAc(b1-4)GlcNAc
# Outline: as §1
# [20] = molecular target: Gal(b1-4)GlcNAc(b1-3)Gal(b1-4)GlcNAc(b1-2)[Gal(b1-4)GlcNAc(b1-3)Gal(b1-4)GlcNAc(b1-6)]Man(a1-6)[Gal(b1-4)GlcNAc(b1-3)Gal(b1-4)GlcNAc(b1-2)Man(a1-3)]Man(b1-4)GlcNAc(b1-4)[Fuc(a1-6)]GlcNAc
# Outline: as §1
# [21] = molecular target: Gal(b1-4)GlcNAc(b1-3)Gal(b1-4)GlcNAc(b1-3)Gal(b1-4)GlcNAc(b1-2)Man(a1-3)[Gal(b1-4)GlcNAc(b1-3)Gal(b1-4)GlcNAc(b1-3)Gal(b1-4)GlcNAc(b1-2)Man(a1-6)]Man(b1-4)GlcNAc(b1-4)GlcNAc
# Outline: as §1
# [22] = molecular target: Gal(b1-4)GlcNAc(b1-3)Gal(b1-4)GlcNAc(b1-3)Gal(b1-4)GlcNAc(b1-2)[Gal(b1-4)GlcNAc(b1-3)Gal(b1-4)GlcNAc(b1-3)Gal(b1-4)GlcNAc(b1-6)]Man(a1-6)[Gal(b1-4)GlcNAc(b1-3)Gal(b1-4)GlcNAc(b1-3)Gal(b1-4)GlcNAc(b1-2)Man(a1-3)]Man(b1-4)GlcNAc(b1-4)[Fuc(a1-6)]GlcNAc
# Outline: as §1
# [23] = molecular target: Gal(b1-4)GlcNAc(b1-3)Gal(b1-4)GlcNAc(b1-3)[Gal(b1-4)GlcNAc(b1-3)Gal(b1-4)GlcNAc(b1-6)]GalNAc
# Outline: as §1
# [24] = molecular target: Gal(b1-4)GlcNAc(b1-3)Gal(b1-4)GlcNAc(b1-6)[Gal(b1-3)]GalNAc
# Outline: as §1
# [25] = molecular target: Gal(b1-4)GlcNAc(b1-6)Gal(b1-4)GlcNAc
# Outline: as §1
# [26] = molecular target: Gal3S(b1-4)[Fuc(a1-3)]GlcNAc
# Outline: as §1
binder,measurement,setting,value
B1,glycan array binding signal (z-score),[1],-0.233
same,glycan array binding signal (z-score),[2],0.051
same,glycan array binding signal (z-score),[3],-0.202
same,glycan array binding signal (z-score),[4],0.129
same,glycan array binding signal (z-score),[5],0.092
same,glycan array binding signal (z-score),[6],-0.533
same,glycan array binding signal (z-score),[7],-0.092
same,glycan array binding signal (z-score),[8],-0.256
same,glycan array binding signal (z-score),[9],0.212
same,glycan array binding signal (z-score),[10],-0.294
same,glycan array binding signal (z-score),[11],0.078
same,glycan array binding signal (z-score),[12],-0.315
same,glycan array binding signal (z-score),[13],10.4
same,glycan array binding signal (z-score),[14],10.8
same,glycan array binding signal (z-score),[15],4.13
same,glycan array binding signal (z-score),[16],-0.978
same,glycan array binding signal (z-score),[17],-0.42
same,glycan array binding signal (z-score),[18],-0.633
same,glycan array binding signal (z-score),[19],2.6
same,glycan array binding signal (z-score),[20],2.5
same,glycan array binding signal (z-score),[21],2.57
same,glycan array binding signal (z-score),[22],2.85
same,glycan array binding signal (z-score),[23],2.76
same,glycan array binding signal (z-score),[24],1.3
same,glycan array binding signal (z-score),[25],-1.1
same,glycan array binding signal (z-score),[26],-0.293
